The list is not random: actives were taken first. Their share in the collection is about 2.6%.
SIAE inh – inhibitors of human sialic acid acetylesterase SIAE; 0.69% of 370,000 active; SIAE FP-Rh probe binding, fluorescence polarization; inhibition, % at 9.66 µM;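 active = inhibition above a cutoff: mean of compounds within the control limits plus 3 SD of those, cut at about 17% in these data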;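 also: 0% = plate median of compound wells and 100% = probe without SIAE protein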
PRMT1 FP inh – inhibitors of human PRMT1 | recombinant PRMT1, activity-based probe fluorescence polarization | Q99873 | inhibition, % at 2.79 µM | 1.3% of 370,000 active;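 active = inhibition above about 21% made by adding two undisclosed values, limit read from the data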
PME-1 inh – blocks human protein phosphatase methylesterase 1; AID 2130; recombinant PME-1, FP-Rh probe fluorescence polarization; 0.53% of 320,000 active; inhibition, % at 5.9 µM; Q9Y570;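 active = inhibition above the campaign mean of all compounds plus 3 SD, cut at about 26% in these data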;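 also: competitive labeling of PME-1 active site by serine hydrolase directed probe; 0% = PME-1 with DMSO and 100% = wells lacking PME-1 enzyme; inhibitors block probe labeling so polarization falls and inhibition rises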
TCR-CD3 inh – inhibitors of human TCR-CD3 interaction. TAMRA-labeled TCR probe fluorescence, biochemical. inhibition, % at 9.4 µM. 0.37% of 360,000 active;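 also: recombinant mutant TCR 2C K166C tagged with TAMRA read by polarization; 0% = receptor in buffer alone and 100% = receptor with positive control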
Fam108B inh – blocks mouse Fam108B hydrolase in RBBP9 counter-screen. recombinant Fam108B, FP-Rh probe fluorescence polarization. inhibition, % at 9.51 µM. 0.33% of 300,000 active. AID 1947;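 active = inhibition above the screen mean inhibition plus 3 SD, computed separately per campaign, cut at about 18% in these data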;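 also: inhibitors lower polarization as less probe binds the enzyme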
PAD4 FP inh – blocks human protein arginine deiminase 4; recombinant PAD4, RCA probe fluorescence polarization; inhibition, % at 6.36 µM; 0.41% of 330,000 active; Q9UM07;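 active = percent inhibition above a cutoff equal to the mean of all tested compounds plus 3 SD, cut at about 15% in these data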;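 also: 0% = PAD4 with RCA probe and DMSO and 100% = probe without PAD4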
Target sequence (Q9UM07 whole entry, looked up): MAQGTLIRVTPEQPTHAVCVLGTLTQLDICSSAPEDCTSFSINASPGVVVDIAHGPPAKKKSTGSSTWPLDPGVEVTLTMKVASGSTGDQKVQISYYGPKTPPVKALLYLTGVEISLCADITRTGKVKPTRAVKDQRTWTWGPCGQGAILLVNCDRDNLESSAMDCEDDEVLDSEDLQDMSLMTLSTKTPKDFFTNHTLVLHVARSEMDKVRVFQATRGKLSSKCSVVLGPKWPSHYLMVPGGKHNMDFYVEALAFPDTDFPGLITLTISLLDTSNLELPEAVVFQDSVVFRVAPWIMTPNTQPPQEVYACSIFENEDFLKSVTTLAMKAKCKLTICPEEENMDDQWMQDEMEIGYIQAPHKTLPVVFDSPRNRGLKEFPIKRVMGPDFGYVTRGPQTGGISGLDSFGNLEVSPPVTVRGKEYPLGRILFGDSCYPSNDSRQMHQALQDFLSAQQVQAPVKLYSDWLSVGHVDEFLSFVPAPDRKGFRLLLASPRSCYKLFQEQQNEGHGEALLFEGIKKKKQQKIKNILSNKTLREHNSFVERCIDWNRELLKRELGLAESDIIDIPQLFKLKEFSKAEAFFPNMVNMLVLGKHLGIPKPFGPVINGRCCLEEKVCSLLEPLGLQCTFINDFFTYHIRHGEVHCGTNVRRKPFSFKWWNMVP
BSA TAMRA ctr – BSA probe counter-screen for TCR-CD3 inhibitors | shares compounds with TCR-CD3 inh | TAMRA-labeled BSA probe fluorescence counterscreen | inhibition, % at 9.4 µM | 10% of 1,200 active | AID 652035; in the data active = inhibition above about 23%;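 also: 0% = buffer low control and 100% = reference high control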
TCR-CD3 inh conf – TCR-CD3 interaction inhibition, confirmation; shares compounds with TCR-CD3 inh; TAMRA-labeled TCR probe fluorescence binding assay; inhibition, % at 9.4 µM; 48% of 1,200 active
PRMT1 confirm – PRMT1 (human) inhibition, FP confirmation. shares compounds with PRMT1 FP inh. recombinant His-PRMT1, activity-based probe fluorescence polarization. inhibition, % at 2.79 µM. 42% of 3,300 active;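 active = mean inhibition across replicates above the hit cutoff derived for the earlier primary screen, cut at about 22% in these data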
* marks the source's active call; other numbers are inactive results; · = not tested or not shown. Rule as the data show it, unless noted: active = inhibition above about 19%; inactive = the rest.

SMILES	SIAE inh	PRMT1 FP inh	PME-1 inh	TCR-CD3 inh	Fam108B inh	PAD4 FP inh	BSA TAMRA ctr	TCR-CD3 inh conf	PRMT1 confirm
Oc1ccc(/C=N/NC(=S)Nc2cccnc2)c(O)c1O	53*	67*	·	83*	·	·	-12	56*	88*
CN(CCC#N)C(=O)COC(=O)c1c2c(nc3ccccc13)/C(=C/c1ccco1)CC2	20*	41*	14	52*	15	2	-14	32*	29*
O=C1COc2ccc(C(=O)COC(=O)/C=C/c3ccc(Br)o3)cc2N1	1	37*	-6	22*	2	2	-2	21*	2
CC(=O)Nc1cc(-c2ccccc2N(C)C)cn2c(-c3ccc(S(C)(=O)=O)cc3)cnc12	15	107*	·	31*	·	·	6	14	20
Nc1ccc2nc3c(=O)n(C4CCCCC4)c(=O)[nH]c3nc2c1	10	145*	13	24*	9	11	28*	27*	132*
O=c1[nH]c(C(Cl)Cl)nc2sc3c(c12)CCN(Cc1ccccc1)C3	-4	3	0	25*	4	-7	-4	15	·
O=C(CN1C(=O)/C(=C/c2ccco2)SC1=S)NC1CCS(=O)(=O)C1 (stereo not given)	6	44*	-24	22*	8	-6	-7	1	24*
Cc1nn(C)c(C(=O)N/N=C/c2ccc(Br)cc2)c1Cl	-1	-1	-2	21*	-6	-5	1	3	·
O=C(Cc1nnc(NC(=O)c2ccccc2)s1)N/N=C/c1ccco1	1	41*	2	19*	-1	-4	-6	4	8
O=C1NC(=O)C2(N1)C(=O)c1cccc3cccc2c13 (stereo not given)	5	139*	·	61*	·	·	37*	31*	72*
NC(=O)c1c(N)[nH]c(C(=O)c2ccccc2)c1-c1ccccn1	3	3	·	·	·	·	·	·	·
O=c1nc2c(O)cccn2c2c1c(=O)[nH]c1ccccc12	3	34*	·	54*	·	·	-11	13	34*
CN(CCC#N)c1ccc(/C=C(\C#N)c2ccccn2)cc1	-6	194*	11	81*	-1	-2	4	11	0
O=C(OCC#CCSc1nnc(-c2ccccc2F)o1)c1ccc(F)cc1	7	-4	·	·	·	·	·	·	·
O=C(/C=C/c1ccco1)c1cccc([N+](=O)[O-])c1	8	20	·	3	·	·	·	·	·
CC(=O)NNC(=O)c1sc(=S)n2c1[nH]c(=O)c1sccc12	-9	0	-2	29*	10	1	-2	9	·
O=S1(=O)c2c(cccc2N2CCC[C@H]2CO)O[C@H]2CCN1C2	5	-4	·	·	·	·	·	·	·
Cc1ccccc1N1CCN(C(=O)CCn2nnc3ccccc32)CC1	-3	0	·	·	·	·	·	·	·
Cc1cccc(NC(=O)NCCCN2CCN(c3ccc(F)cc3)CC2)c1	-2	-4	·	·	·	·	·	·	·
COc1ccc(S(=O)(=O)N(C)C[C@H]2Oc3ccc(NC(=O)Nc4ccc(C(F)(F)F)cc4)cc3C(=O)N([C@H](C)CO)C[C@@H]2C)cc1	-201	0	·	34*	·	-12	24*	47*	·
CN(C)/C=C(\C(=O)c1ccccc1)c1nnnn1-c1ccc(F)cc1	-5	0	5	-6	1	-3	·	·	·
Nc1ccc(Nc2ccccc2)c(S(=O)(=O)O)c1	10	37*	-5	22*	9	-1	-3	9	13
CC(=O)c1cc(-c2cccc([N+](=O)[O-])c2)c(=O)n2c1CCC2	2	-1	·	·	·	·	·	·	·
CCc1cc2c(=O)n(Cc3ccco3)c(SCC(=O)NCC3CCCO3)nc2s1 (stereo not given)	0	3	7	0	0	-2	·	·	·
O=C1C=C(NCCc2cc(Br)c(O)c(Br)c2)C(=O)c2ncccc21	10	13	·	26*	·	·	-6	25*	·
SMILES	SIAE inh	PRMT1 FP inh	PME-1 inh	TCR-CD3 inh	Fam108B inh	PAD4 FP inh	BSA TAMRA ctr	TCR-CD3 inh conf	PRMT1 confirm
C=CCN1C(=O)[C@H](CC(=O)NCCC(C)C)[C@@]2(C(=O)OCC)CCCC=C12	1	-6	·	·	·	·	·	·	·
CCN(Cc1cn(CC2CCCCC2)nn1)S(=O)(=O)c1ccccc1Br	-5	2	·	·	·	·	·	·	·
COc1ccc(NC(=O)N(C)C[C@@H]2OCc3cn(nn3)CCCC(=O)N([C@H](C)CO)C[C@H]2C)cc1	10	65*	·	32*	·	·	2	1	6
Cc1[nH]c2ccccc2c1CC(=O)Nc1ccc(Nc2cccnc2)c(-c2ccc(F)c(F)c2)c1	17	2	·	4	·	·	·	·	·
O=C(NC1CCCCN(Cc2ccc(Cl)cc2)C1=O)c1ccccc1 (stereo not given)	-8	5	·	·	·	·	·	·	·
COc1cc(OC)c(N(C)S(=O)(=O)c2cccc(C(=O)Nc3nnc(C4CC4)s3)c2)cc1Cl	-17	-1	-9	21*	-9	7	7	4	·
COC(=O)[C@@]12C[C@@H](CC(=O)NCc3cccs3)C(=O)N(Cc3ccc4c(c3)OCO4)C1=CCC(C)(C)C2	1	0	·	-5	·	·	·	·	·
CC(C)(C)c1cc[n+](-c2[nH]c(=O)sc2/C=N/N=C(\[O-])c2cccnc2)cc1	6	1	5	8	0	-1	·	·	·

Screening data from PubChem BioAssay.
